Drawing on PubChem BioAssay (EPA / NIEHS), this text covers AC50 and outcome for 29 molecules.

The structures appear in SMILES notation. Where “and” joins values, the source holds several entries; their conditions need not be identical. Identical values can stand only once. Where a structure was tested more than once in an assay, its records may differ in their call. Calls of active or inactive are those of the source. Rule for the calls: active = hit-call score of the fitted dose curve at least 0.9, where 1 is the maximum; inactive = score below 0.9.

Chain of CCAAT/enhancer-binding protein beta (Homo sapiens) (P17676 whole entry, looked up, the tested form may be a part): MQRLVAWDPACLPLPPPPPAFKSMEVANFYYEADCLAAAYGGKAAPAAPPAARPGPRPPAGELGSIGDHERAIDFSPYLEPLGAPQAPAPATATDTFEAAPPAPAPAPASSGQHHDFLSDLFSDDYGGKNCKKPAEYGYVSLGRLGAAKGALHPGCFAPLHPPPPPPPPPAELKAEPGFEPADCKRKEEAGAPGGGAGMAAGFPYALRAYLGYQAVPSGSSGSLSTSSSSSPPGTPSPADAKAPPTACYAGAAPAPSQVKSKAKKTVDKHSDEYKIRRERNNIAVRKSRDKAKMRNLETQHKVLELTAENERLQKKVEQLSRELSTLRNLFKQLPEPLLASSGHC

Tested on in the first experiment: not listed separately
Briefly: ATG_CRE_CIS: Attagene CIS-FACTORIAL HepG2 Assay for human cAMP Responsive Element (CRE) binding protein 3 (AID 2282926). Particulars: HepG2 CRE cis-reporter, Attagene multiplexed mRNA; actives raise or lower the signal. The method, boiled down:
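Human liver HepG2, transient MRTU transfection, 24 h compound exposure. Total RNA → oligo(dT) RT → PCR → 6-FAM primer extension → HpaI cut → CE. Activity called both directions vs DMSO.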
Consider `CCCC(=O)O`, for which the AC50 is 0.0135 µM (active).
In the case of `CCCCCCCC(=O)OC`, the molecule was called inactive.
Same read-out and setting: in the case of `O=NO` it was “inactive”.
For the molecule `CCCCCCC(CCCCCCCCCCC(=O)OCC(COC(C)=O)OC(C)=O)OC(C)=O` (configuration not stated), the molecule was classed as inactive.
Same read-out and setting: in the case of `NCCOCCOCCN` it was “inactive”; in that of `CSc1ccc(Oc2ccc(S(N)(=O)=O)cc2CN(C)C)cc1C`, “inactive”.
As to `C=CCc1ccc(OC)c(OC)c1`, the outcome was inactive.
Same read-out and setting: with `CCCCC(CC)COP(=O)(OCC(CC)CCCC)OCC(CC)CCCC` (configuration not stated) the entry was “inactive”.
As to `O=C(N[C@@H](c1ccccc1)[C@@H]1CCCCN1)c1cccc(C(F)(F)F)c1Cl`, the AC50 is 25.4 µM (active).
Regarding `CC(=O)OCC(COC(C)=O)OC(C)=O`, the result was inactive.
The same measure, in the same setting: in the case of `CN(C)CCCN1c2ccccc2Sc2ccc(Cl)cc21` it was “inactive”; in that of `CC(=O)O[C@]1(C(C)=O)CC[C@H]2[C@@H]3C=C(Cl)C4=CC(=O)[C@@H]5C[C@@H]5[C@]4(C)[C@H]3CC[C@@]21C`, “inactive”; in that of `NC=O`, “inactive”.
Same read-out and setting: in the case of `CC1(C)C(=O)NC(=O)N1CO` it was “inactive”.
Still for that read-out and setting: in the case of `CC1=C(C)S(=O)(=O)CCS1(=O)=O` it was “inactive”; in that of `CC(COCC(C)OC(=O)c1ccccc1)OC(=O)c1ccccc1` (configuration not stated), “inactive”; in that of `CCCCCCC(C=O)=Cc1ccccc1`, “inactive”.
As for `NC1CCCCC1`, the result was inactive.
Take `CC(=O)S[C@H](C(=O)N[C@H]1Cc2ccccc2[C@H]2CCC[C@@H](C(=O)O)N2C1=O)C(C)C`: the outcome was inactive.
Turning to `Cc1c(C)c2c(c(C)c1O)CCC(C)(COc1ccc(CC3SC(=O)NC3=O)cc1)O2` (configuration not stated), the molecule was called inactive.
With `C/C=C/c1ccc(OC)cc1`, the molecule was called inactive.
Still for that read-out and setting: in the case of `O=Cc1ccccc1C=O` it was “inactive”; in that of `CCCCCCCCCCCCCCOS(=O)(=O)O`, “inactive”.
For `Cn1cnc2c1c(=O)[nH]c(=O)n2C`, the call was inactive.
Same read-out and setting: with `Cc1cc(SC2=C(O)C[C@@](CCc3ccc(N)cc3)(C(C)C)OC2=O)c(C(C)(C)C)cc1CO` the entry was “inactive”.
The same measure, in the same setting: in the case of `CCCCOC(=O)CCCCC(=O)OCCCC` it was “inactive”; in that of `Nc1nc(=S)c2[nH]cnc2[nH]1`, “inactive”.
Consider `CCN(CC)CCOc1ccc(C(=C(Cl)c2ccccc2)c2ccccc2)cc1`, for which the AC50 was 12.8 µM (active) and the call was inactive.
As to `C#CC(O)C(CC)CCCC` (configuration not stated), the molecule was called inactive.

Another experiment addresses CCAAT/enhancer-binding protein beta (Homo sapiens) (UniProt P17676). Briefly: ATG_C_EBP_CIS: Attagene CIS-FACTORIAL HepG2 Assay for human CCAAT/Enhancer Binding Protein (C/EBP) beta (AID 2282927). The settings on record: HepG2 Attagene cis-factorial transcription factor reporter; actives raise or lower the signal. An outline of the steps:
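Endogenous C/EBPb-driven reporter transcripts measured in transfected human HepG2 cells at 24 h via RT-PCR and capillary electrophoresis of labelled fragments. Activity fitted in both directions relative to DMSO baseline.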
Turning to `CCCC(=O)O`, the result was inactive.
Same read-out and setting: with `CCCCCCCC(=O)OC` the entry was “inactive”; with `O=NO`, “inactive”; with `CCCCCCC(CCCCCCCCCCC(=O)OCC(COC(C)=O)OC(C)=O)OC(C)=O` (configuration not stated), “inactive”.
As for `NCCOCCOCCN`, the outcome was inactive.
The same measure, in the same setting: in the case of `CSc1ccc(Oc2ccc(S(N)(=O)=O)cc2CN(C)C)cc1C` it was “inactive”.
The same measure, in the same setting: with `C=CCc1ccc(OC)c(OC)c1` the entry was “inactive”; with `CCCCC(CC)COP(=O)(OCC(CC)CCCC)OCC(CC)CCCC` (configuration not stated), “inactive”.
The same measure, in the same setting: with `O=C(N[C@@H](c1ccccc1)[C@@H]1CCCCN1)c1cccc(C(F)(F)F)c1Cl` the entry was “inactive”; with `CC(=O)OCC(COC(C)=O)OC(C)=O`, “inactive”.
For the molecule `CN(C)CCCN1c2ccccc2Sc2ccc(Cl)cc21`, the outcome was inactive.
Consider `CC(=O)O[C@]1(C(C)=O)CC[C@H]2[C@@H]3C=C(Cl)C4=CC(=O)[C@@H]5C[C@@H]5[C@]4(C)[C@H]3CC[C@@]21C`, for which the outcome was inactive.
On the same count and under the same terms, in the case of `NC=O` it was “inactive”; in that of `CC1(C)C(=O)NC(=O)N1CO`, “inactive”.
`CC1=C(C)S(=O)(=O)CCS1(=O)=O`: the AC50 is 129 µM (active).
For the molecule `CC(COCC(C)OC(=O)c1ccccc1)OC(=O)c1ccccc1` (configuration not stated), the outcome was inactive.
As to `CCCCCCC(C=O)=Cc1ccccc1`, the outcome was inactive.
Still for that read-out and setting: in the case of `NC1CCCCC1` it was “inactive”.
The same measure, in the same setting: in the case of `CC(=O)S[C@H](C(=O)N[C@H]1Cc2ccccc2[C@H]2CCC[C@@H](C(=O)O)N2C1=O)C(C)C` it was “inactive”; in that of `Cc1c(C)c2c(c(C)c1O)CCC(C)(COc1ccc(CC3SC(=O)NC3=O)cc1)O2` (configuration not stated), “inactive”.
The same measure, in the same setting: in the case of `C/C=C/c1ccc(OC)cc1` it was “inactive”; in that of `O=Cc1ccccc1C=O`, “inactive”; in that of `CCCCCCCCCCCCCCOS(=O)(=O)O`, “inactive”.
Regarding `Cn1cnc2c1c(=O)[nH]c(=O)n2C`, the result was inactive.
Still for that read-out and setting: with `Cc1cc(SC2=C(O)C[C@@](CCc3ccc(N)cc3)(C(C)C)OC2=O)c(C(C)(C)C)cc1CO` the entry was “inactive”.
On the same count and under the same terms, with `CCCCOC(=O)CCCCC(=O)OCCCC` the entry was “inactive”.
Consider `Nc1nc(=S)c2[nH]cnc2[nH]1`, for which the AC50 is 100 µM (active).
For the molecule `CCN(CC)CCOc1ccc(C(=C(Cl)c2ccccc2)c2ccccc2)cc1`, the half-maximal activity concentration (AC50) is 17.4 µM (active) and the outcome was inactive.
In the case of `C#CC(O)C(CC)CCCC` (configuration not stated), the AC50 is 128 µM (active).

Tested on in another experiment: not listed separately
Briefly: ATG_CMV_CIS: Attagene CIS-FACTORIAL HepG2 Assay for human CMV (Internal Marker) (AID 2282928).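 Note: endpoint acts as a background internal control marker rather than a target.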 Particulars: HepG2 CMV promoter reporter, transcription factor profiling; actives raise or lower the signal. An outline of the steps:
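Endogenous transcription factor activity read in HepG2 via transfected cis-promoter reporter units. After 24 h dosing, reporter mRNA measured by RT-PCR/capillary electrophoresis; gain or loss of signal fit relative to DMSO.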
For `CCCC(=O)O`, the AC50 was 44.4 µM (active).
Regarding `CCCCCCCC(=O)OC`, the call was inactive.
On the same count and under the same terms, with `O=NO` the entry was “inactive”.
Regarding `CCCCCCC(CCCCCCCCCCC(=O)OCC(COC(C)=O)OC(C)=O)OC(C)=O` (configuration not stated), the AC50 is 35.6 µM (active).
Consider `NCCOCCOCCN`, for which the call was inactive.
On the same count and under the same terms, with `CSc1ccc(Oc2ccc(S(N)(=O)=O)cc2CN(C)C)cc1C` the entry was “inactive”; with `C=CCc1ccc(OC)c(OC)c1`, “inactive”; with `CCCCC(CC)COP(=O)(OCC(CC)CCCC)OCC(CC)CCCC` (configuration not stated), “inactive”.
As to `O=C(N[C@@H](c1ccccc1)[C@@H]1CCCCN1)c1cccc(C(F)(F)F)c1Cl`, the AC50 was 12.1 µM (active).
On to `CC(=O)OCC(COC(C)=O)OC(C)=O`, for which the result was inactive.
Same read-out and setting: with `CN(C)CCCN1c2ccccc2Sc2ccc(Cl)cc21` the entry was “inactive”.
For the molecule `CC(=O)O[C@]1(C(C)=O)CC[C@H]2[C@@H]3C=C(Cl)C4=CC(=O)[C@@H]5C[C@@H]5[C@]4(C)[C@H]3CC[C@@]21C`, the AC50 is 100 µM (active) and 73.3 µM (active) and 33.4 µM (active); the outcome was inactive.
As for `NC=O`, the molecule was called inactive.
For the molecule `CC1(C)C(=O)NC(=O)N1CO`, the call was inactive.
With `CC1=C(C)S(=O)(=O)CCS1(=O)=O`, the AC50 is 143 µM (active).
As to `CC(COCC(C)OC(=O)c1ccccc1)OC(=O)c1ccccc1` (configuration not stated), the outcome was inactive.
As to `CCCCCCC(C=O)=Cc1ccccc1`, the AC50 was 74.3 µM (active) and the outcome was inactive.
Regarding `NC1CCCCC1`, the molecule was called inactive.
For the molecule `CC(=O)S[C@H](C(=O)N[C@H]1Cc2ccccc2[C@H]2CCC[C@@H](C(=O)O)N2C1=O)C(C)C`, the molecule was called inactive.
With `Cc1c(C)c2c(c(C)c1O)CCC(C)(COc1ccc(CC3SC(=O)NC3=O)cc1)O2` (configuration not stated), the call was inactive.
The same measure, in the same setting: with `C/C=C/c1ccc(OC)cc1` the entry was “inactive”; with `O=Cc1ccccc1C=O`, “inactive”.
Still for that read-out and setting: with `CCCCCCCCCCCCCCOS(=O)(=O)O` the entry was “inactive”.
The same measure, in the same setting: in the case of `Cn1cnc2c1c(=O)[nH]c(=O)n2C` it was “inactive”; in that of `Cc1cc(SC2=C(O)C[C@@](CCc3ccc(N)cc3)(C(C)C)OC2=O)c(C(C)(C)C)cc1CO`, “inactive”.
Regarding `CCCCOC(=O)CCCCC(=O)OCCCC`, the AC50 is 154 µM (active).
Same read-out and setting: in the case of `Nc1nc(=S)c2[nH]cnc2[nH]1` it was 19 µM (active).
In the case of `CCN(CC)CCOc1ccc(C(=C(Cl)c2ccccc2)c2ccccc2)cc1`, the AC50 was 7.17 µM (active) and the outcome was inactive.
Regarding `C#CC(O)C(CC)CCCC` (configuration not stated), the molecule was classed as inactive.

As a reminder, the AC50 is the concentration at which the activity in the assay is half-maximal.
